The target in assay [1] is Aryl hydrocarbon receptor (Homo sapiens) (UniProt P35869). Kind of assay: qHTS assay to identify small molecule that activate the aryl hydrocarbon receptor (AhR) signaling pathway (AID 743085).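 Further: HG2L7.5c1 human HepG2 liver cells with stably integrated DRE-driven firefly reporter; series mostly up to about 70 µM; nearly all actives have a fitted effect of over 15% in size.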 The essentials:
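Luminescence (ONE-Glo) from a dioxin-responsive-element luciferase reporter in HG2L7.5c1 HepG2 cells after 24 hr compound exposure at 37C; viability measured by CellTiter-Fluor fluorescence beforehand.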

Assay [2] concerns the target Peroxisome proliferator-activated receptor gamma (Homo sapiens) (UniProt P37231). Kind of assay: qHTS assay to identify small molecule agonists of the peroxisome proliferator-activated receptor gamma (PPARg) signaling pathway (AID 743094; active means well fitted activation curve with a large enough effect in the signal ratio in the repeat runs, not every such curve was filed as active; the % refers to the signal ratio). An outline of the steps:
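Quantitative HTS agonist mode: stable HEK293H line with UAS-beta-lactamase reporter under PPARg control, 17 h compound exposure at 37C, fluorescence after 1 h FRET substrate loading at room temperature.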
A general note: qHTS replaces the single test concentration by a dilution series.

The target is the same in assay [3]. Kind of assay: qHTS assay to identify small molecule antagonists of the peroxisome proliferator-activated receptor gamma (PPARg) signaling pathway (AID 743191; calls by dose curve; further: series mostly up to about 63 µM; nearly all actives have a fitted effect of over 30% in size). An outline of the steps: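 GeneBLAzer PPARg UAS-bla HEK293H cells carrying a UAS-driven beta-lactamase reporter were plated at 3000 cells/well, preincubated 5 h at 37C, then given compound for 17 h at 37C; LiveBLAzer B/G FRET substrate was read after 1 h at room temperature.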

Assay [4] can be described thus: qHTS assay to identify small molecule antagonists of the peroxisome proliferator-activated receptor gamma (PPARg) signaling pathway - cell viability counter screen (AID 743194). Further: nearly all actives have a fitted effect of over 55% in size. The essentials: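 PPARg-UAS-bla HEK293H cells were plated, rested 5 h at 37 C, then treated with compounds plus rosiglitazone (50 nM final) for 17 h at 37 C; viability was then read by CellTiter-Glo luminescence after 30 min at room temperature.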

Assay [5] is described as follows: qHTS assay for small molecule agonists of the antioxidant response element (ARE) signaling pathway (AID 743202; active means well fitted activation curve with a large enough effect in the signal ratio in the repeat runs, not every such curve was filed as active; the % refers to the signal ratio; further: potency means the concentration at half of the fitted maximal effect). The essentials: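 Read-out: LiveBLAzer B/G FRET substrate fluorescence after 2 h at room temperature, following 16 h compound treatment at 37 C of HepG2 cells carrying an ARE-driven beta-lactamase reporter.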
A short description of assay [6]: qHTS assay for small molecule agonists of the antioxidant response element (ARE) signaling pathway - cell viability counter screen (AID 743203; calls by dose curve; further: nearly all actives have a fitted effect of over 55% in size). The essentials: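 Seeded at 2,000 cells/well, ARE-bla HepG2 cells were incubated 5 hrs before compound addition. After 16 hrs of treatment at 37C with 5% CO2, CellTiter-Glo reagent was added and luminescence read 30 min later.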

A short description of assay [7]: qHTS assay for small molecule activators of the heat shock response signaling pathway (AID 743210; active means well fitted activation curve with a large enough effect in the signal ratio in the repeat runs, with a control signal flat, not every such curve was filed as active; the % refers to the signal ratio; further: series mostly up to about 63 µM). The essentials: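 HSE-bla HeLa cells (beta-lactamase reporter under heat shock response elements) were exposed to compounds for 5 h at 37 C, then loaded with LiveBLAzer B/G FRET substrate for 2.5 h at room temperature before fluorescence reading.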
Assay [8] is described as follows: qHTS assay to identify small molecule agonists of the peroxisome proliferator-activated receptor delta (PPARd) signaling pathway - cell viability counter screen (AID 743211). Further: nearly all actives have a fitted effect of over 55% in size. The essentials:
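Viability was measured as CellTiter-Glo luminescence (30 min, room temperature) in the same wells as the beta-lactamase readout. GeneBLAzer PPARd UAS-bla HEK293H cells received compound after 5 h plating and were incubated 17 h at 37 C.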

The nature of assay [9]: qHTS assay for small molecule activators of the heat shock response signaling pathway - cell viability counter screen (AID 743209). Further: nearly all actives have a fitted effect of over 50% in size. An outline of the steps:
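First, HSE-bla HeLa cells were seeded at 1500 cells/well and kept overnight at 37 C. Next, compounds were pinned in and incubated 5 h. After the FRET substrate step, CellTiter-Glo was added and luminescence read 30 min later.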

Assay [10] is described as follows: qHTS assay to identify small molecule that activate the aryl hydrocarbon receptor (AhR) signaling pathway - cell viability counter screen (AID 743086).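 Further: HepG2 liver cells carrying the AhR DRE luciferase reporter; series mostly up to about 70 µM; nearly all actives have a fitted effect of over 45% in size.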 An outline of the steps:
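HepG2-AhR-luc (HG2L7.5c1) cells, 4000/well, were preincubated 5 h at 37C, exposed to compound in qHTS format for 24 hr at 37C, then given CellTiter-Fluor for 30 min; viability was read as fluorescence in the reporter wells.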

Results filed as inconclusive are left out. A number with no mark means an inactive call. Activity calls are given as the source filed them. Unless noted, the call rests on the fitted dose curve; in most records, active means well fitted curve in the direction sought with a large enough effect in the repeat runs; inconclusive means weak or mixed curves; inactive means no such curve, though single readings can be large; an effect the other way counts as inactive or inconclusive.
On the % scale 0 is the no-effect control and ±100 the full control effect.

Sequence of Aryl hydrocarbon receptor (Homo sapiens) (P35869 whole entry, looked up): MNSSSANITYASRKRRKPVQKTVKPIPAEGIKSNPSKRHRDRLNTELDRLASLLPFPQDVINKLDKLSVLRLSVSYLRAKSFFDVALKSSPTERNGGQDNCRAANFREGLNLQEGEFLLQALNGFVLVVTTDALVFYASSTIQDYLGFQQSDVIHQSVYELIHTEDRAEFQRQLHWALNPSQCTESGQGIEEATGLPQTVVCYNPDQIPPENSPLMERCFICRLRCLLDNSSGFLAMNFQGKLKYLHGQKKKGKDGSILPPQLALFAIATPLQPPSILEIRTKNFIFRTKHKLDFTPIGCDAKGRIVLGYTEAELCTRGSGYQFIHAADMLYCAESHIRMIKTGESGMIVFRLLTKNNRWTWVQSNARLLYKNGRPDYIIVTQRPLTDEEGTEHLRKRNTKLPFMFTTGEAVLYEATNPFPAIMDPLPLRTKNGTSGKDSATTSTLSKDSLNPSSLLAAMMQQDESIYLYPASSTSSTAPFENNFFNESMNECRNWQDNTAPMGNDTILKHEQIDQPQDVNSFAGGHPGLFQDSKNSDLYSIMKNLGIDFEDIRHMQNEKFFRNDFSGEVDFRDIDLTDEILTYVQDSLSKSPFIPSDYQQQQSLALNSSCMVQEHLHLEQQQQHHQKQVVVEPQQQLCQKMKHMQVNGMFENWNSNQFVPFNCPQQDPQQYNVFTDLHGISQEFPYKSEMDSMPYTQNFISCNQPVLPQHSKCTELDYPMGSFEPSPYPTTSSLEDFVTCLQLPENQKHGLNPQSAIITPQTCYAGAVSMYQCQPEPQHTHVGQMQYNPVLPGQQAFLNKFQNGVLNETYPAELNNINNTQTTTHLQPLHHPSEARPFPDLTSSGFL
Sequence of Peroxisome proliferator-activated receptor gamma (Homo sapiens) (P37231 whole entry, looked up): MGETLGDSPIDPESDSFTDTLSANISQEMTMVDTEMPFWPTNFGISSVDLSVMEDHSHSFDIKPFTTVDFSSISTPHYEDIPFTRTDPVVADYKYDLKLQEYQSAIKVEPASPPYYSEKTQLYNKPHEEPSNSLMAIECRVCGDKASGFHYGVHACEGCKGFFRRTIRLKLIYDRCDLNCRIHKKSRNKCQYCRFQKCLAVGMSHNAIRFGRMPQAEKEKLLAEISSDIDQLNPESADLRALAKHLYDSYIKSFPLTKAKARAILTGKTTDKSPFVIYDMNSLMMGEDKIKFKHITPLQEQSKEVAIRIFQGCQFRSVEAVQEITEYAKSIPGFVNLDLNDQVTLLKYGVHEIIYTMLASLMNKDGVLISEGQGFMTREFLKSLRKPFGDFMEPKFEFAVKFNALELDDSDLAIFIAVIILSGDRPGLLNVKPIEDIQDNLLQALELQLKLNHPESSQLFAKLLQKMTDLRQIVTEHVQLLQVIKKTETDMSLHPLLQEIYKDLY

Consider `Cc1cccc(N)n1`, for which the Potency entry in assay [1] and in assay [5] was “inactive” in each case. Moreover, the call in [2], in [3], in assay [4], in assay [6] and in [7] was inactive.

On to `C[C@@H](CN1CC(=O)NC(=O)C1)N1CC(=O)NC(=O)C1`, for which the Potency result in [1] was “inactive”. For the same molecule, the call in assay [2], in assay [3], in [4], in assay [6], in assay [7] and in assay [8] was inactive.

For the molecule `O=C1CC2(CCCC2)CC(=O)N1CCNCC1COc2ccccc2O1` (stereo not drawn), the Potency entry in assay [1], in [5] and in assay [9] was “inactive” throughout. Moreover, the molecule was classed as inactive in [4] and in assay [6].

On to `CCOC(=O)c1ccc(N(C)C)cc1`, for which the call in assay [10], in assay [2], in assay [4] and in assay [6] was inactive. Also, the Potency entry in [9] was “inactive”.

Turning to `O=S(=O)(O)c1ccc(Cl)cc1`, the Potency result in assay [1], in [5] and in [9] was “inactive” each time. The molecule was classed as inactive in assay [3], in [4], in [6] and in assay [7].

As for `CC(C)(C)C(=O)NCCCC(=O)O`, the Potency result in assay [1], in assay [5] and in assay [9] was “inactive” each time. In addition, the call in assay [2], in assay [4], in assay [6], in assay [7] and in assay [8] was inactive.

With `C/C=C/C(=O)CCCC`, the Potency result in assay [1] and in [9] was “inactive” each time. Further, the result in assay [2], in assay [3], in assay [4], in assay [6], in assay [7] and in [8] was inactive.

Regarding `CCO/C=C1\N=C(c2ccccc2)OC1=O`, the Potency entry in [1] and in assay [5] was “inactive” in each case. Also, the call in assay [2], in [4], in assay [6], in [7] and in assay [8] was inactive.

Regarding `CN(C)c1cc(NC(=O)CNC(C)(C)C)c(O)c2c1C[C@H]1C[C@H]3[C@H](N(C)C)C(=O)C(C(N)=O)=C(O)[C@@]3(O)C(=O)C1=C2O`, the Potency result in [1] and in [9] was “inactive” throughout. The molecule was classed as inactive in [2], in [3], in [4], in assay [6] and in assay [7].

In the case of `Cc1cc(O)c(Cl)cc1C`, the Potency result in [1], in assay [5] and in [9] was “inactive” in each case. Further, the result in assay [3], in assay [4], in [6] and in [7] was inactive.

Take `CC1(C)S[C@@H]2[C@H](NC(=O)Cc3ccccc3)C(=O)N2[C@H]1C(=O)O` (tested in a mixture with another compound): the Potency result in assay [1], in [5] and in assay [9] was “inactive” each time. In addition, the call in [2], in assay [3], in assay [4], in assay [6], in assay [7] and in assay [8] was inactive.

As for `CC(O)CCCCn1c(=O)c2c(ncn2C)n(C)c1=O` (stereo not drawn), the Potency entry in assay [1] and in [5] was “inactive” throughout. Moreover, the call in assay [2], in assay [3], in assay [4], in assay [6], in [7] and in assay [8] was inactive.

Consider `CN(C)CCc1c[nH]c2ccc(CS(=O)(=O)N3CCCC3)cc12`, for which the Potency result in assay [1], in assay [5] and in assay [9] was “inactive” in each case. For the same molecule, the result in [4], in [6], in assay [7] and in assay [8] was inactive.

For `Cc1ccc(O)c([N+](=O)[O-])c1`, the Potency result in assay [1] and in assay [9] was “inactive” throughout. Also, the outcome in [3], in assay [4], in [6], in [7] and in assay [8] was inactive.

`CCCCCC(CC)OC(=O)CCCOc1ccc(Cl)cc1Cl` (stereo not drawn): the Potency result in [1], in assay [5] and in [9] was “inactive” throughout. The call in [2], in assay [3], in assay [4], in assay [6], in assay [7] and in [8] was inactive.

`CCCCCCCCCCCCCCBr`: the Potency entry in [1], in assay [5] and in assay [9] was “inactive” each time. Also, the outcome in assay [3], in assay [4], in assay [6], in assay [7] and in assay [8] was inactive.

Consider `O=Cc1ccccc1S(=O)(=O)O`, for which the Potency result in assay [1], in [5] and in assay [9] was “inactive” throughout. Moreover, the call in assay [3], in assay [4], in [6], in assay [7] and in [8] was inactive.

In the case of `CCCCCC(=O)CC`, the Potency result in [1], in [5] and in assay [9] was “inactive” each time. The call in [2], in [4], in [6], in [7] and in [8] was inactive.

`CCC(C)SSC(C)CC` (stereo not drawn): the Potency entry in assay [1] is “inactive”. In addition, the molecule was classed as inactive in assay [2], in assay [4], in [6], in assay [7] and in assay [8].

As for `CCCCCCCCCCCCCCCC(=O)OC`, the Potency result in [1] is “inactive”. For the same molecule, the call in [2], in [3], in assay [4], in assay [6], in assay [7] and in assay [8] was inactive.

With `CO/N=C(\C(=O)O)c1csc(NC(=O)CCl)n1`, the molecule was classed as inactive in [4], in assay [6] and in [7]. In assay [5], the Potency is 13.3 µM (active). In addition, the Potency entry in [9] was “inactive”.

As for `Clc1ccc2c(c1)Nc1ccccc1S2`, the result in [4], in assay [6], in [7] and in assay [8] was inactive. Moreover, the Potency in assay [5] is 29.8 µM (active). In assay [9], the Potency entry is “inactive”.

For the molecule `C[C@@H]1NC(=O)[C@@H](N)CNC(=O)[C@H](C2CCNC(N)=N2)NC(=O)/C(=C/NC(N)=O)NC(=O)[C@H](CNC(=O)C[C@@H](N)CCCN)NC1=O` (stereo partly drawn), in assay [2], the molecule was classed as inactive. The ratio activity, negative = inhibition in assay [3] is 0.698% [at 0.55 µM]. The activity change, negative = cytotoxicity was 14.8% [at 0.55 µM] in [4], -24.2% [at 0.55 µM] in assay [9] and 14.7% [at 0.55 µM] in assay [8]. For the same molecule, the activation in assay [5] was 11.7% [at 0.756 µM]; in assay [7], -0.65% [at 0.55 µM]. For the same molecule, in assay [6], the viability change, negative = cytotoxic is 6.23% [at 0.756 µM].

Regarding `Cc1nnc(C(=O)NC(C)(C)c2nc(C(=O)NCc3ccc(F)cc3)c(O)c(=O)n2C)o1`, the molecule was called inactive in assay [4], in assay [6], in assay [7] and in assay [8].

Consider `CCCCc1ccc(Cl)cc1`, for which the molecule was called inactive in [10], in assay [3], in assay [4], in assay [6] and in [7]. Further, the Potency entry in [9] was “inactive”.

In the case of `CC(=O)c1ccc(O)c(C(N)=O)c1`, the molecule was classed as inactive in assay [3], in [4], in [6], in [7] and in [8]. Further, the Potency result in [5] and in assay [9] was “inactive” in each case.

With `CN(C)CCC[C@@]1(c2ccc(F)cc2)OCc2cc(C#N)ccc21`, the result in assay [10], in assay [2], in assay [4], in [6], in assay [7] and in assay [8] was inactive. For the same molecule, the Potency result in assay [9] was “inactive”.
